This excerpt belongs to a sample that is enriched for hits.
ST2 IL33 inh = inhibitors of human ST2 (IL1RL1) binding to IL-33, primary screen, biochemical, AlphaLISA; actives 2.3% (n = 78,000); inhibition, % for hits at 17 µM; AID 1259354, 2018; Interleukin-1 receptor-like 1 (Homo sapiens), Q01638; AlphaLISA ST2-Fc/biotin-IL-33 interaction, 1 h; in the data active = inhibition above about 30%
An asterisk follows results filed as active; i = inactive; ! = repeats disagree.

SMILES | ST2 IL33 inh
O=C1OC(c2cccc(I)c2)=N/C1=C\c1ccc(Br)cc1 | i
CC(C)(C)c1ccc(S(=O)(=O)NCc2ccc(S(N)(=O)=O)cc2)cc1 | i
COc1ccc(/C=C2/C(=O)N=C(N)N2C)cc1OC | i
O=C(NCc1ccco1)c1cc2cc3ccc(Cl)cc3nc2o1 | 34.0%*
CCOc1cc(CN2CCCN(C)CC2)ccc1OC | i
COc1ccc(Nc2cc(C)nc(Nc3ccc(NC(=O)c4ccc(C(F)(F)F)cc4)cc3)n2)cc1 | i
C=CCn1cc(-c2c(-c3ccccc3)ncn2[C@H](CO)c2ccccc2)cn1 | i
FC(F)(F)c1ccc2nnc(-c3cccc(I)c3)n2c1 | 54.0%*
CN1CCC(N[C@@H](Cn2ccc(=O)[nH]c2=O)C(=O)O)CC1 | i
N#Cc1cc([N+](=O)[O-])cnc1Sc1ccccc1 | 32.0%*
Cc1ccc(CN2CC[C@H](c3nnc(-c4cccnc4)o3)C2)cc1 | i
COc1ccc(/C=C2\N=C(c3cccc(I)c3)OC2=O)cc1 | 31.0%*
O=C(NCc1ccco1)C1CCCN(C2CCN(C3Cc4ccccc4C3)CC2)C1 (configuration not stated) | i
Cc1nc(-c2cccc(NS(=O)(=O)c3ccc(Cl)cc3)c2)cs1 | i
O=c1c2sccc2n(Cc2ccccc2)c(=O)n1-c1cc(F)ccc1F | i
Cc1nc2c(c(=O)[nH]1)CCN(C(=O)c1cc(-n3cccn3)ccc1Cl)C2 | i
COc1ccc(Nc2cc(C)nc3c(C)c(C)ccc23)cc1 | i
N#Cc1cc([N+](=O)[O-])cnc1NCCO | i
COC(=O)[C@@H]1Cc2ncn(Cc3ccc(OC)cc3)c2CN1C(=O)c1ccc(OC)cc1 | i
COc1ccc2oc(=Nc3ccc(C(F)(F)F)cc3)c(C(=O)NC(C)=O)cc2c1 | i
C=C(C)CNc1ccc(C(=O)N2CCN(C(C)C)C(CC)C2)cn1 (configuration not stated) | i
COc1ccc(Nc2cc(C)nc(Nc3ccc(NC(=O)C4CCCCC4)cc3)n2)cc1 | 34.0%*
CC1=NN(c2ccc(Cl)c(Cl)c2)C(=O)/C1=C/c1cc([N+](=O)[O-])ccc1O | i
O=C(c1nn(Cc2ccncc2)c2c1CN(Cc1cc3c(cc1Cl)OCO3)CC2)N1CCCC1 | i
N#Cc1ccc(Br)cc1/C=C/C(=O)O | 80.0%*
SMILES | ST2 IL33 inh
CCCn1nc(C)c2c1NC(=O)CC2c1ccc(S(=O)(=O)NC)cc1 (configuration not stated) | i
COc1ccc(-c2nn(-c3ccccc3C)cc2CN(C)Cc2ccon2)cc1F | i
Cc1ccc(-c2nnc3s/c(=C\c4ccc(C)o4)c(=O)n23)cc1 | i
CN1C[C@@H](NC(=O)c2ccc(-c3ccccc3)cc2)C[C@H]1c1nc(-c2ccc(Cl)cc2)no1 | i
CCC(=O)N1c2ccc(S(=O)(=O)N3CCN(c4cccc(Cl)c4)CC3)cc2CC1C (configuration not stated) | i
CN(C)CCCn1c(-c2ccc([N+](=O)[O-])cc2)csc1=Nc1ccccc1 | 51.0%*
O=C(CN1C(=O)CSc2ccc(S(=O)(=O)N3CCCCC3)cc21)NCCN1CCCC1 | i
CCN(CC)Cc1ccc(C(=O)O)cc1 | i
CC1SC2(CCCCC2)N(c2ccc(Cl)cc2)C1=O (configuration not stated) | i
CCOC(=O)c1c(NC(=O)COc2ccc3c(c2)OCO3)sc2c1CCCCC2 | i
CC1=C(C(=O)Nc2ccccn2)C(c2ccccc2)C2=C(CCCC2=O)N1 (configuration not stated) | i
CC(C)C(Nc1ccc(C(F)(F)F)cc1[N+](=O)[O-])C(=O)O (configuration not stated) | i
COc1ccccc1CNC(=O)C[C@@H]1CCNC[C@@H]1Cc1cc(-c2ccccc2)on1 | i
CC(C)(C)c1ccc(Cn2c(=N)n(CC(N)=O)c3ccccc32)cc1 | i
O=C(NCc1ccccc1)c1ccccc1-c1nc2ccccc2[nH]1 | i
O=C(NC1CC1)C1CCCN(C2CCN(Cc3ncccn3)CC2)C1 (configuration not stated) | i
O=C(Nc1ccccc1)c1cc([N+](=O)[O-])ccc1Cl | i
Cc1ccc(-c2ccc(C(=O)NCCSc3nncn3C)cc2)o1 | i
Cc1ccc(-n2c(SC(C)c3ccccc3)nc3c(c2=O)SCC3)cc1 (configuration not stated) | 31.0%*!
CC(=O)c1ccc(N2N=C(C)/C(=C/c3ccc(-c4cccc([N+](=O)[O-])c4)o3)C2=O)cc1 | i
Cc1ccc(NC(=O)c2cnccn2)c(Br)c1 | 39.0%*
COc1ccc(S(=O)(=O)N=C2C=C(Nc3ccc(C)cc3)C(=O)c3ccccc32)cc1 | 92.0%*
CCn1nc(C(=O)NCc2ccc(OC)cc2)c2c1CCN(C(=O)c1ccc3c(c1)OCO3)C2 | i
CCc1nnc(NC(=O)CSc2nc(-c3cccs3)cc(C(F)(F)F)c2C#N)s1 | i
O=C(O)c1ccc2c(c1)C(=O)N(c1cccc(Cl)c1)C2=O | i
Cc1cc(C)n(C)c(=O)c1C(=O)N1CCc2c(nc[nH]c2=O)C1 | i

Screening data as filed in PubChem.
